This note sets out measurements from the supplement of paper PMC6555819.

The subject of the first experiment is FXR:RXRa (NR concentration 270 nM, RXRa partner concentration 90 nM). Put plainly: PBM binding z-score (relative to random genomic background probes); higher = stronger binding; sequences stand for … in GC…GCGATTGACAGCGTAGAATGAAGG
In short, it runs like this:
(§1)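 Scanned fluorescence from custom Agilent 4×180K protein-binding microarrays was regression-normalized. Binding z-scores use random background probes as reference. Ligand-free nuclear receptor dimers were incubated on the arrays for 1 h and detected with antibodies against each partner (one per run).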
In the case of CCAGACAGGAGAGAAGGTAACTCAGCCTCGATTA, the PBM binding z-score is -0.282.

Take CGTCAAAGTTCAAGGTAACGTACCAGAAAGCAGC: the PBM binding z-score came to 6.54.

As for TCTAGTTGGTCACGGAAGTCACACACGACGGGTA, the PBM binding z-score is 0.525.

ATATGTAGGTTATCGGTTCATTCAGTTTGCGCAT returned a PBM binding z-score of 1.28.

Turning to CCTAGCAGGCCAATGTGGGTCACTCAAGGCTTGA, the PBM binding z-score was 0.735.

For TCATATAGGTAATACAGGTGAAAGTTGGCATCTA, the PBM binding z-score is 1.53.

Take GCTAGCATGCCATTTGGGTCACTCAATGACGGGC: the PBM binding z-score turned out to be 0.122.

For CGTCAAAGTTCAAGGTAACGTTACAGAAAGCAGC, the PBM binding z-score turned out to be 6.48.

Turning to CCTTACGGGTCAAGGTTATAGCACGGGTGGTACG, the PBM binding z-score is 5.23.

In the case of CGAACTAGGGCATCCAGGACAGTGAATACATTGA, the PBM binding z-score turned out to be 0.197.

In the case of TTATCAAGGTGAAGGTCGTTGATCCCTCTGTAGA, the PBM binding z-score stood at 2.51.

As for CCAGACAGGTGAAATGTAACTCAGTCTGGTACGC, the PBM binding z-score was 0.0255.

GATTCAGGGTCAAGGCCAGAGTACGCGTATTGAT gave a PBM binding z-score of 6.98.

CGTCCAAGGTCAATGCTAGGTAAGTGAAAGCATT returned a PBM binding z-score of 5.28.

Take CTCGAAAGGTCGTGCTCAGGTGACTATACCAAAC: the PBM binding z-score came to 5.25.

In the case of GCTGCTAGGTCCGGTTGGTCAGCTAACGGGTACG, the PBM binding z-score is -0.467.

The sequence TTACCAAGGTGAGCTGAGGTCGTTGACCCAACTC gave a PBM binding z-score of 2.54.

Turning to TCTATTAGTTGACGGGCAACCGACGAGTCCGTTT, the PBM binding z-score turned out to be 0.51.

For the sequence TTACCAAGGTGAACGTCGTTGATCCCTCTGTAGA, the PBM binding z-score worked out at 0.766.

In the case of GCTATTAGTCGAAAGGGCAACCGAATGATTCTCG, the PBM binding z-score worked out at 0.296.

CCTAGCAGGCTAGGGTCACTCAAGCATTTCGCTT: the PBM binding z-score came out at 2.86.

Regarding CGTCCAAGGTCAAAAGTCAGTGAAGAGATGACGG, the PBM binding z-score was 6.47.

As to ATCGAAAGATCGTGAGGTGAGTATACAGAAAGGC, the PBM binding z-score amounted to 0.0329.

As to CCTCGGAGGACCACAGGAGGTCAGAGCTGCCAGA, the PBM binding z-score was 0.729.

In turn, TCGAGTAGGTTACCAATGGGGTATTCAGCTTTCT registered a PBM binding z-score of 0.116.

AGAACGAGGGCACGCTGAGATGATAGCAGAGTAG came in with a PBM binding z-score of 0.695.

Sequence ATCTCTAAGTAAAGTTCAGTGAAAGATCGATAGA returned a PBM binding z-score of 1.27.

In the case of TCTTGTAGATCAAAAGAGGTTAAGAAAGTGCGCT, the PBM binding z-score came to 0.748.

The sequence ATATGTAGGTTAAGGGTCATTCAGGTTGGTTCGC came in with a PBM binding z-score of 5.11.

CGAACTAGGTCACTGACAGGACAGTGAATAGTAA gave a PBM binding z-score of 3.05.

The sequence CCTACTGGGCCATCACGTCATTGATATCAACGTT showed a PBM binding z-score of -0.11.

Regarding ACCATTAGTTGAGACGAGGGCAACCGATAGGTTG, the PBM binding z-score was determined as 0.428.

Sequence TCGAGTAGGTTACCAATGGGGCATTCTGCTTTCT gave a PBM binding z-score of 0.0174.

For the sequence CAAACTAGGTCAAGAGGTCAATGTCCGCTTCCCG, the PBM binding z-score worked out at 6.4.

TAGCCTAGGTCATTCATGGGCCAGTATAGAAAGC gave a PBM binding z-score of 4.38.

In turn, GCTTACGGGTCAAAGGTAATAGCATGAATAGAAT showed a PBM binding z-score of 6.06.

Sequence TTACCAAGGTAAAGGTCGTTGATCCCTCTGTAGA yielded a PBM binding z-score of 3.54.

TCTTGTAGATCAACAGGGGGTTAAGAAAGATCGA: the PBM binding z-score was 1.48.

Sequence CAAACTAGGTCAAGGCCAAAGTCGGTTTGTGCCA returned a PBM binding z-score of 3.98.

Sequence CCAGACAGTTGAGAAGGTAACTCAGCCTCGATTA displayed a PBM binding z-score of 0.18.

The test system of a further experiment is LXRa:RXRa (NR concentration 270 nM, RXRa partner concentration 90 nM). The description is as above. In short, it runs like this: as §1
CCAGACAGGAGAGAAGGTAACTCAGCCTCGATTA returned a PBM binding z-score of -0.227.

The sequence CGTCAAAGTTCAAGGTAACGTACCAGAAAGCAGC came in with a PBM binding z-score of 5.59.

TCTAGTTGGTCACGGAAGTCACACACGACGGGTA had a PBM binding z-score of 0.526.

As to ATATGTAGGTTATCGGTTCATTCAGTTTGCGCAT, the PBM binding z-score turned out to be 1.84.

With CCTAGCAGGCCAATGTGGGTCACTCAAGGCTTGA, the PBM binding z-score stood at 1.67.

TCATATAGGTAATACAGGTGAAAGTTGGCATCTA registered a PBM binding z-score of 1.59.

In turn, GCTAGCATGCCATTTGGGTCACTCAATGACGGGC displayed a PBM binding z-score of -0.0732.

Consider CGTCAAAGTTCAAGGTAACGTTACAGAAAGCAGC, for which the PBM binding z-score was 5.5.

CCTTACGGGTCAAGGTTATAGCACGGGTGGTACG came in with a PBM binding z-score of 3.73.

Take CGAACTAGGGCATCCAGGACAGTGAATACATTGA: the PBM binding z-score is -0.226.

For TTATCAAGGTGAAGGTCGTTGATCCCTCTGTAGA, the PBM binding z-score came to 1.93.

With CCAGACAGGTGAAATGTAACTCAGTCTGGTACGC, the PBM binding z-score is -0.0223.

In turn, GATTCAGGGTCAAGGCCAGAGTACGCGTATTGAT displayed a PBM binding z-score of 5.3.

Consider CGTCCAAGGTCAATGCTAGGTAAGTGAAAGCATT, for which the PBM binding z-score was 4.48.

As to CTCGAAAGGTCGTGCTCAGGTGACTATACCAAAC, the PBM binding z-score worked out at 3.88.

Regarding GCTGCTAGGTCCGGTTGGTCAGCTAACGGGTACG, the PBM binding z-score is -0.521.

As for TTACCAAGGTGAGCTGAGGTCGTTGACCCAACTC, the PBM binding z-score worked out at 2.48.

With TCTATTAGTTGACGGGCAACCGACGAGTCCGTTT, the PBM binding z-score is 0.776.

For TTACCAAGGTGAACGTCGTTGATCCCTCTGTAGA, the PBM binding z-score turned out to be 0.802.

In the case of GCTATTAGTCGAAAGGGCAACCGAATGATTCTCG, the PBM binding z-score was 0.236.

Take CCTAGCAGGCTAGGGTCACTCAAGCATTTCGCTT: the PBM binding z-score was found to be 2.4.

In turn, CGTCCAAGGTCAAAAGTCAGTGAAGAGATGACGG displayed a PBM binding z-score of 5.19.

ATCGAAAGATCGTGAGGTGAGTATACAGAAAGGC displayed a PBM binding z-score of -0.211.

In turn, CCTCGGAGGACCACAGGAGGTCAGAGCTGCCAGA gave a PBM binding z-score of 1.79.

Sequence TCGAGTAGGTTACCAATGGGGTATTCAGCTTTCT registered a PBM binding z-score of 0.749.

In the case of AGAACGAGGGCACGCTGAGATGATAGCAGAGTAG, the PBM binding z-score was determined as 0.423.

As for ATCTCTAAGTAAAGTTCAGTGAAAGATCGATAGA, the PBM binding z-score came to 1.99.

For TCTTGTAGATCAAAAGAGGTTAAGAAAGTGCGCT, the PBM binding z-score was 3.35.

ATATGTAGGTTAAGGGTCATTCAGGTTGGTTCGC registered a PBM binding z-score of 5.05.

Consider CGAACTAGGTCACTGACAGGACAGTGAATAGTAA, for which the PBM binding z-score was 2.26.

Sequence CCTACTGGGCCATCACGTCATTGATATCAACGTT returned a PBM binding z-score of -0.114.

Take ACCATTAGTTGAGACGAGGGCAACCGATAGGTTG: the PBM binding z-score was 0.177.

The sequence TCGAGTAGGTTACCAATGGGGCATTCTGCTTTCT registered a PBM binding z-score of 1.11.

As to CAAACTAGGTCAAGAGGTCAATGTCCGCTTCCCG, the PBM binding z-score is 6.19.

TAGCCTAGGTCATTCATGGGCCAGTATAGAAAGC: the PBM binding z-score is 3.5.

On to GCTTACGGGTCAAAGGTAATAGCATGAATAGAAT, for which the PBM binding z-score was found to be 4.07.

The sequence TTACCAAGGTAAAGGTCGTTGATCCCTCTGTAGA displayed a PBM binding z-score of 3.56.

For the sequence TCTTGTAGATCAACAGGGGGTTAAGAAAGATCGA, the PBM binding z-score is 2.69.

Take CAAACTAGGTCAAGGCCAAAGTCGGTTTGTGCCA: the PBM binding z-score was 2.52.

For CCAGACAGTTGAGAAGGTAACTCAGCCTCGATTA, the PBM binding z-score stood at 0.172.
